# Test results reported in ChEMBL document CHEMBL3433997, “St. Jude Leishmania screening dataset” (2016).
# Experiments:
# Format in all cases: functional
# [1] = molecular target: Solute carrier family 2, facilitated glucose transporter member 1 (Homo sapiens) (UniProt P11166); assay: ST_JUDE_LEISH: Cytotoxicity at 2uM final concentration against transgenic Leishmania Mexicana promastigotes LmGLUT1 that are glucose transport deficient and complemented with the human glucose transporter GLUT1. Activity is measured by DNA content using SYBR green in vitro
# Sequence of Solute carrier family 2, facilitated glucose transporter member 1 (Homo sapiens) (P11166 whole entry): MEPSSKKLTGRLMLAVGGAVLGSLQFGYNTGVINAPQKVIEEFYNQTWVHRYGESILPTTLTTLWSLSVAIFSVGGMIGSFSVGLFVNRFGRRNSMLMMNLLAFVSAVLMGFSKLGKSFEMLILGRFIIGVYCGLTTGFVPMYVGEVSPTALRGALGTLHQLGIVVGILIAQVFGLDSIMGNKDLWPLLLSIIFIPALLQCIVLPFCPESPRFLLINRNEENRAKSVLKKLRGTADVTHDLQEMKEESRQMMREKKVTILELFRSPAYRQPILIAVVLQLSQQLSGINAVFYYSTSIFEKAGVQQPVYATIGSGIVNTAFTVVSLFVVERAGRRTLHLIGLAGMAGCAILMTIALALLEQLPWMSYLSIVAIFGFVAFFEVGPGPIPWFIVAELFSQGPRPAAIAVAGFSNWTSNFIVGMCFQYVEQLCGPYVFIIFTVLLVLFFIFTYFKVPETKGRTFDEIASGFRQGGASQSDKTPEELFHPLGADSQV
# [2] = molecular target: Hexose transporter 1 (Plasmodium falciparum) (UniProt O97467); assay: ST_JUDE_LEISH: Cytotoxicity at 2uM final concentration against transgenic Leishmania Mexicana promastigotes LmPfHT that are glucose transport deficient and complemented with the Plasmodium falciparum hexose transporter. Activity is measured by DNA content using SYBR green in vitro
# [3] = molecular target: Glucose transporter (Leishmania mexicana) (UniProt O61059); assay: ST_JUDE_LEISH: Cytotoxicity at 2uM final concentration against transgenic Leishmania Mexicana promastigotes LmGT2 that are glucose transport deficient and complemented with the L. Mexicana glucose transporter 2. Activity is measured by DNA content using SYBR green in vitro
Structure (SMILES),inhibition [1] [%],inhibition [2] [%],inhibition [3] [%]
Cn1ncc2ccc(Nc3nccc(-c4ccc5c(c4)c(N)nn5C)n3)cc21,93.3,97.5,93.8
O=C(NCc1ccc(F)cc1)c1cnc(N2CCN(c3ccncc3)CC2)c(Cl)c1,22.7,11.6,5.45
O=C(Nc1ccc(Cl)c(Cl)c1)N[C@H]1CCN(CCCCCNC(=O)C2CC2c2ccc(Cl)c(Cl)c2)C1 (stereo partly drawn),12.3,8.71,10.6
CC(C)(CNC(=O)[C@@H]1CCCN(Cc2ccc(Cl)cc2)C1)c1nc(-c2ccc(Cl)c(O)c2)c(-c2ccncc2)[nH]1,-1.45,0.41,0.77
COc1cc2ncnc(Nc3ccc(OCc4ccccc4)c(I)c3)c2cc1OC,1.41,0.71,1.33
CCc1c(C)c2ccc3c(c2oc1=O)CN(CCc1ccc(F)cc1)CO3,6.07,6.16,5.28
O=C(Nc1cccc(CN2CCCN(CCc3ccccc3)CC2)c1)c1cc2ccccc2s1,-1.04,-1.82,1.52
CCOc1ccc2[nH]c(-c3ccccc3)cc(=NN=Cc3ccncc3)c2c1,1.66,4.54,-0.25
COc1ccc(C(=O)CCC(=O)N(Cc2ccc(-c3ccc(CNCCc4ccc(S(C)(=O)=O)cc4)cn3)cc2)C2CCN(Cc3ccccc3)CC2)cc1F,4.03,5.85,2.72
NC(=O)COc1c(C2CCN(CCCCNC(=O)c3ccc(-c4ccc(Cl)cc4)c(O)c3)CC2)ccc2c1CCCC2,-0.69,2.57,2.53
CS(=O)(=O)CCNCc1cc(-c2cc3ncnc(Nc4ccc(OCc5cccc(F)c5)c(Cl)c4)c3s2)cs1,5.58,6.19,5.4
CCc1ccc(NC(=O)c2ccc(CN3CCCN(Cc4cccc(Cl)c4)CC3)cc2)cc1,1.47,2.69,2.29
CC(C)Cn1c(Sc2ccc(C#N)c([N+](=O)[O-])c2)nnc1-c1ccccc1,6.46,6.58,3.76
COc1ccc2cc(-c3nc(-c4c(Cl)cccc4Cl)[nH]c3-c3ccnc(NCCC4CCCN4C)c3)ccc2c1 (stereo not drawn),29.7,12.8,8.98
O=C(Nc1ccc2c(c1)CCC2)c1ccc(N2CCN(c3ccncc3)CC2)cc1,68.7,29.6,68.3
O=C(Nc1ccc(F)c(F)c1)c1ccc(CN2CCCN(Cc3cccc(F)c3)CC2)cc1,0.07,-0.34,1.29

Structure (SMILES),inhibition [1] [%],inhibition [2] [%],inhibition [3] [%]
Cc1cc2[nH]c(-c3ccc(C(=O)NCCCN4CCN(c5cccc(Cl)c5)CC4)cc3)nc2cc1Cl,1.69,3.45,-1.01
CCN(CCCN1CCCCC1)c1cc(C)nc(Nc2ccc(OC)cc2)n1,-2.3,-1.06,-1.02
COc1ccc(CNc2ccnc(-n3cnc4cc(C)c(C)cc43)n2)cc1Cl,4.37,3.69,2.53
COc1ccc(-c2nc3c(N)nc(N)nc3nc2-c2ccccc2Cl)cc1.COc1ccc(-c2nc3nc(N)nc(N)c3nc2-c2ccccc2Cl)cc1,9.91,10.5,6.97
CN1CCCC1CCNC(=O)[C@H](CC1CCCCC1)NC(=O)c1ccc(O)c(-c2ccc(Cl)c(Cl)c2)c1 (stereo partly drawn),8.26,10.3,6.63
Cc1noc(C)c1-c1cccc(CNCc2ccc(-c3ccc(-c4nc5cc(C(F)(F)F)ccc5[nH]4)cc3)cc2)c1,5.36,4.54,4.2
CN(C)CCNC(=O)[C@H](Cc1ccccc1)NC(=O)c1ccc(O)c(-c2ccc(Cl)c(Cl)c2)c1,-0.64,1.18,-2.32
Nc1nc(N)c2c(ccc3c2ccn3Cc2ccc(-c3ccccc3)cc2)n1,113,113,113
COc1ccc2[nH]c(C)cc(=NN=Cc3ccc(Cl)cc3)c2c1,6.05,6.41,-0.5
CC1=C(C(=O)OC(C)C)C(c2ccccc2Cl)C2=C(CC(c3ccccc3)CC2=O)N1 (stereo not drawn),7.11,6.69,7.36
CCCN(CCCN(CCCN(CCC)C(C)C)c1cc(C)nc(Nc2ccc(Cl)cc2)n1)C(C)C,9.21,7.26,6.27
O=C(Nc1ccc(OC2CCN(Cc3ccc(F)cc3)C2)c(Cl)c1)c1ccsc1 (stereo not drawn),4.02,3.33,1.2
O=S(=O)(NCCN1CCCC1)c1cccc(-c2cccc(CNCc3ccc(F)cc3)c2)c1,0.2,2.85,-2.32
CCNc1cc(C(=O)N[C@@H](Cc2ccccc2)[C@H](O)CNC2CCCC2)cc(N2CCCC2=O)c1,3.87,3.77,3.46
C=CCn1cc(C2CCN(CCCCNC(=O)c3sc(-c4ccc(C(F)(F)F)cc4)nc3CO)CC2)c2cc(OC)ccc21,1.93,3.91,4.35
